This note sets out measurements from PubChem BioAssay (NCATS).

SMILES strings stand for the structures. Inconclusive results are not listed. Activity calls are given as the source filed them. Unless noted, the call rests on the fitted dose curve; in most records, active means well fitted curve in the direction sought with a large enough effect; inconclusive means small, poorly fitted or top-dose-only effect, or another doubt; inactive means no such curve, though single readings can be large; an effect the other way counts as inactive or inconclusive.

The target of assay [1] is Ubiquitin carboxyl-terminal hydrolase 1 (Homo sapiens) (UniProt O94782). Put plainly: Inhibitors of USP1/UAF1: Pilot qHTS (AID 504865). Further: nearly all actives have a fitted effect of over 35% in size. Further: potency means the concentration at half of the fitted maximal effect. The method in brief: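 In 50mM HEPES pH 7.8 containing 0.5mM EDTA, 1mM TCEP, 0.1 mg/ml BSA and 0.01% Tween-20, 1nM USP1/UAF1 is exposed to compound for 15 min, then Ub-Rho (150nM final) is added and fluorescence is read over time.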
Sequence of Ubiquitin carboxyl-terminal hydrolase 1 (Homo sapiens) (O94782 whole entry, looked up): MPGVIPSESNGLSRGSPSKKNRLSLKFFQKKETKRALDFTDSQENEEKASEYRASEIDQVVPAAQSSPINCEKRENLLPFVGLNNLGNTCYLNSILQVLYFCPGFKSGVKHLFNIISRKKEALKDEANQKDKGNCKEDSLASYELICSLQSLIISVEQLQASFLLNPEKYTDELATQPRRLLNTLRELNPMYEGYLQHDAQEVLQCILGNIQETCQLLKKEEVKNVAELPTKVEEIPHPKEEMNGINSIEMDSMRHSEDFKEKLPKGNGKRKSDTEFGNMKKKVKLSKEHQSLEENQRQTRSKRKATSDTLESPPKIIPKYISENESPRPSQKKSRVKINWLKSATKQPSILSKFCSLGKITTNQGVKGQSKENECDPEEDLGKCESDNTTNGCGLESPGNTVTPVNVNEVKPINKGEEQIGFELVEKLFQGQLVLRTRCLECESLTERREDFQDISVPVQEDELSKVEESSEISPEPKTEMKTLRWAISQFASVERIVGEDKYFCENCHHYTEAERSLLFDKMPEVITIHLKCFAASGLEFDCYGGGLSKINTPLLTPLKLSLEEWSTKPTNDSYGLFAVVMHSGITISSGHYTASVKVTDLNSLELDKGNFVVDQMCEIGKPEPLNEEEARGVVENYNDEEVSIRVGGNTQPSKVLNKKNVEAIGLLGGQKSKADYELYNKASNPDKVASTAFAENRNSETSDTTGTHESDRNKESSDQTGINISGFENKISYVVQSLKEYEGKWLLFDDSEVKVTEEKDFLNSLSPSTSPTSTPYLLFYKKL
(Quantitative high-throughput screening tests each substance at several concentrations.)

The nature of assay [2]: S16 Schwann cell viability assay (CellTiter-Glo assay) (AID 624031).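 Further: cellular ATP luminescence as a viability measure; nearly all actives have a fitted effect of over 70% in size.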 The gist of the method: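 Native S16 rat Schwann cells in DMEM/10% FBS without phenol red were incubated overnight, then exposed to compounds for 24 h at 37 °C/5% CO2. Viability was read as ATP luminescence (CellTiter-Glo), normalized to no-cell wells and DMSO (0%).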
On the technique in general: Cellular ATP, detected with luciferase, serves as a proxy for viable cell number.

Assay [3] can be described thus: S16 Schwann cell PMP22 intronic element firefly luciferase assay (AID 624032). Further: nearly all actives have a fitted effect of over 30% in size. Further: potency means the concentration at half of the fitted maximal effect. The method in brief:
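Luciferase reporter of PMP22 intronic-element expression in stably transfected S16 rat Schwann cells, read by ONE-Glo luminescence after 24 h compound exposure at 37 C. Activity scaled between DMSO (0%) and positive-control PTC124; concentration-effect curves quality-classified.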

Assay [4] can be described thus: S16 Schwann cell PMP22 intronic element beta-lactamase assay (AID 624044; calls by dose curve; further: nearly all actives have a fitted effect of over 15% in size; further: potency means the concentration at half of the fitted maximal effect). As to conditions: S16 rat Schwann cells, PMP22 element beta-lactamase FRET, 24 h; ratio activity, negative = inhibition: at 38.3 µM (top of the series). The gist of the method: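 Rat S16 Schwann cells with beta-Lac driven by a PMP22 intronic element, compound-treated 24 h at 37 °C. LiveBLAzer FRET B/G read: 460 nm normalized to potassium clavulanate vs DMSO; 535 nm FRET as viability; concentration-effect curves classified.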

The subject of the next assay is W2. Description: qHTS profiling for inhibitors of Plasmodium falciparum proliferation (AID 504749). Further: nearly all actives have a fitted effect of over 60% in size. Further: potency means the concentration at half of the fitted maximal effect. The settings on record: P. falciparum in erythrocytes, SYBR Green DNA, 72 h; series mostly up to 28.7 µM. The gist of the method: (§1)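 Infected RBCs, 0.3% parasitemia/2.5% Hct final; cpd 72 h, 37 C, 5% CO2; lysis buffer with saponin/triton/SYBR Green I, o/n RT dark; FI 485/535; norm. to artemisinin (0.29 uM) and DMSO.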

The test system of another assay is DFO2036. The assay is described as above. The settings on record: P. falciparum in erythrocytes, SYBR Green DNA, 72 h; series mostly up to 28.7 µM. The gist of the method:
as §1

Assay [5] is described as follows: Confirmation and Secondary Assay for Modulators of Hemoglobin Beta Chain Splicing at IVS2 705 locus (AID 930).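 Further: HeLa cells stably expressing the EGFP-705 splicing reporter.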 The gist of the method: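 HeLa cells stably carrying EGFP interrupted by mutant beta-globin IVS2-705 intron (CMV-driven) were seeded at 500 cells/well, treated next day with compound for 2 days at 37C; corrected splicing restores EGFP, read as total peak GFP intensity per well.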

For assay [6], the target named is Cytochrome P450 3A4 (Homo sapiens) (UniProt P08684). Description: qHTS Assay for Activators of Cytochrome P450 3A4 (AID 885). Further: nearly all actives have a fitted effect of over 65% in size. The method in brief:
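20nM CYP3A4 + 25uM Luciferin-PPXE (=KM), 200mM KPO4; cpd 10 min RT; NADPH regen, 60 min RT; stop w/ detection buffer, 20 min; luminescence. Normalized to 57 uM ketoconazole.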

Sequence of Cytochrome P450 3A4 (Homo sapiens) (P08684 whole entry, looked up): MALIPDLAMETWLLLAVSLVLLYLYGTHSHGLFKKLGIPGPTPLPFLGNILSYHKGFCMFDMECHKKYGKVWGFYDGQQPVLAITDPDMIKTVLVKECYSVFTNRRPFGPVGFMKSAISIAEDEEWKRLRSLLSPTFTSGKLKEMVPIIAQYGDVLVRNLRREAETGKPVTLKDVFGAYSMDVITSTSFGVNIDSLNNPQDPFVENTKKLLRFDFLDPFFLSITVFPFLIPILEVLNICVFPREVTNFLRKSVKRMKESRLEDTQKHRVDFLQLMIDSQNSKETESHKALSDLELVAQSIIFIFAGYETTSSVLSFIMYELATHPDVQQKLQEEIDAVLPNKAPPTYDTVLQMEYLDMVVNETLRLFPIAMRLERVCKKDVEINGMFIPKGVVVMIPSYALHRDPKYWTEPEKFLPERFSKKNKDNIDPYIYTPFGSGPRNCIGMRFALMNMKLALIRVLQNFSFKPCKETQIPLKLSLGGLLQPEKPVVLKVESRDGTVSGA

On to `NC(=O)NC(CCC(=O)O)C(=O)O` (centres undefined), for which the Potency result (in assay [1]; in assay [2]; in assay [3]; in assay [4]; in the assay with W2) was “inactive” throughout.
On to `OCC1OC(O)C(O)C(O)C1O` (centres undefined), for which the Potency result (in assay [1]; in assay [2]; in assay [3]; in assay [4]; in the assay with DFO2036) was “inactive” in each case.
On to `CO/N=C(/C(=O)N[C@@H]1C(=O)N2C(C(=O)O)=C(CSc3cnns3)CS[C@H]12)c1csc(N)n1`, for which the Potency result (in assay [1]; in assay [3]; in assay [4]; in the assay with W2) was “inactive” throughout.
Consider `C=C[C@@]1(C)C[C@H](OC(=O)CSC(C)(C)CNC(=O)[C@@H](N)C(C)C)[C@@]2(C)C(C)CC[C@@]3(CCC(=O)[C@@H]32)[C@H](C)[C@H]1O` (some centres undefined), for which the Potency entry in assay [1] and in assay [4] was “inactive” each time. The Potency in assay [3] was 361 nM (active); in the assay on W2 it was 269 nM (active).
As for `O=C(O)Cc1sc(-c2ccc(Cl)cc2)nc1-c1ccccc1`, the Potency result (in assay [1]; in assay [2]; in assay [3]; in assay [4]; with DFO2036; in the assay on W2) was “inactive” each time.
With `Cn1cc(C(=O)[C@@H]2CCc3[nH]cnc3C2)c2ccccc21`, the Potency entry (in assay [1]; in assay [3]; in assay [4]; in the assay on DFO2036; in the assay with W2) was “inactive” each time.
With `CC(=O)C1(O)Cc2c(O)c3c(c(O)c2C(OC2CC(N)C(O)C(C)O2)C1)C(=O)c1c(O)cccc1C3=O` (centres undefined), the Potency in assay [1] is 22400 nM (active); in assay [4], 99.9 nM (active); in the assay with DFO2036, 7940 nM (active); with W2, 4260 nM (active).
Regarding `CCCC(=O)Nc1c(I)cc(I)c(C[C@H](CC)C(=O)O)c1I`, the Potency entry (in assay [1]; in assay [2]; in assay [3]; in assay [4]; with DFO2036) was “inactive” each time.
Consider `Nc1ncn(C2C[C@H](O)[C@@H](CO)O2)c(=O)n1` (some centres undefined), for which the Potency result (in assay [1]; in assay [2]; in the assay with DFO2036; with W2) was “inactive” throughout.
With `CO/N=C(/C(=O)N[C@@H]1C(=O)N2C(C(=O)O)=C(CSc3nnnn3C)CS[C@H]12)c1csc(N)n1`, the Potency entry (in assay [1]; in assay [2]; in assay [3]; in the assay on W2) was “inactive” in each case.
Regarding `CC(CN1CC(=O)NC(=O)C1)N1CC(=O)NC(=O)C1` (centres undefined), the Potency entry (in assay [1]; in assay [2]; in assay [4]; with DFO2036; in the assay on W2) was “inactive” throughout. Also, the Potency in assay [3] was 18100 nM (active).
With `CC[C@@]1(O)CC2CN(CCc3c([nH]c4ccccc34)[C@](C(=O)OC)(c3cc4c(cc3OC)N(C)C3[C@@](O)(C(=O)OC)C(OC(C)=O)[C@]5(CC)C=CCN6CC[C@@]43C65)C2)C1` (some centres undefined), the Potency entry in assay [5], in assay [1] and in assay [2] was “inactive” throughout. Also, the Potency in assay [3] was 510 nM (active); in assay [4], 562 nM (active); in the assay with DFO2036, 891 nM (active); with W2 it was 953 nM (active).
For the molecule `C=C(CC[C@@H](C)[C@H]1CCC2[C@]1(C)CC[C@]13C[C@@]14CCC(OC(=O)/C=C/c1ccc(O)c(OC)c1)C(C)(C)[C@@H]4CC[C@@]23C)C(C)C` (some centres undefined), the Potency result (in assay [1]; in assay [2]; in assay [3]; in the assay with DFO2036; in the assay with W2) was “inactive” in each case.
With `C[C@]12C=CC(=O)N[C@@H]1CC[C@@H]1C2CC[C@]2(C)C(C(=O)Nc3cc(C(F)(F)F)ccc3C(F)(F)F)CC[C@@H]12` (some centres undefined), the Potency result (in assay [4]; with DFO2036) was “inactive” in each case. Also, in the assay with W2, the Potency is 1510 nM (active).
For the molecule `Nc1nc(/C(=C/CC(=O)O)C(=O)NC2C(=O)N3C(C(=O)O)=CCSC23)cs1` (centres undefined), the Potency result (in assay [6]; in assay [5]; in assay [2]; in assay [3]; in assay [4]; with W2) was “inactive” each time.
As for `CCCCCOC(=O)Nc1nc(=O)n(C2O[C@H](C)[C@@H](O)[C@@H]2O)cc1F` (some centres undefined), the Potency entry (in assay [1]; in assay [2]; in assay [3]; in assay [4]; with DFO2036) was “inactive” in each case.
Take `N#C/C(=C1/SCC(c2ccccc2Cl)S1)n1ccnc1` (centres undefined): the Potency entry (in assay [1]; in assay [2]; in assay [4]; in the assay with DFO2036; with W2) was “inactive” in each case. The Potency in assay [3] is 11400 nM (active).
